GCN5L2 inh: qHTS Assay for Inhibitors of GCN5L2. Histone acetyltransferase KAT2A (Homo sapiens), Q92830. GCN5L2 HAT assay, ThioGlo1 CoA-SH fluorescence. hit rate 0.21% among 390,000. AID 504327, 2011. Potency, µM (series often up to 58.9 µM), for inactives: top-dose activity change, negative = inhibition, usual class: inhibitors; note: % is set by controls: 0 for no effect and ±100 for the full control effect
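Titration-based screen in which CoA formation is detected via maleimide probe ThioGlo1 (50uM) turning fluorescent on thiol reaction; substrates H3(1-25) 75uM and acetyl-CoA 70uM, GCN5L2 20nM, 20 min incubation at room temperature.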
Epigenetic derep: Quantitative High-Throughput Screen for Regulators of Epigenetic Control; murine LDR cells, GFP reporter derepression, 30 h; Potency, µM (titrated, usually from 53.9 µM), without a hit: at the highest dose GFP activation, most hits filed as activators; hit rate 0.2% among 280,000; note: % of control where 0% means no effect; nearly all actives have a fitted effect of over 60% in size
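Derepression of a silenced CMV-GFP reporter in murine LDR cells is scored by enumerating GFP-positive cells with a laser-scanning microplate cytometer after 30 hours of treatment at 37 C.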
KDM4E inh: qHTS Assay for Inhibitors of Human Jumonji Domain Containing 2E (JMJD2E); JMJD2E catalytic domain, FDH-coupled NADH fluorescence (FDH is formaldehyde dehydrogenase); Potency, µM (top dose mostly 57.1 µM), for the others: top-dose activity change, negative = inhibition, most hits filed as inhibitors; hit rate 1.6% among 230,000; active = well fitted inhibition curve with a large enough effect, not every such curve was filed as active; inconclusive = small, poorly fitted or top-dose-only effect, or another doubt; inactive = no such curve, though single readings can be large or run the other way;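 note: 0% = wells with enzyme and -100% = buffer wells without enzyme; nearly all actives have a fitted effect of over 50% in size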
Target sequence (B2RXH2 1-337 limits assumed): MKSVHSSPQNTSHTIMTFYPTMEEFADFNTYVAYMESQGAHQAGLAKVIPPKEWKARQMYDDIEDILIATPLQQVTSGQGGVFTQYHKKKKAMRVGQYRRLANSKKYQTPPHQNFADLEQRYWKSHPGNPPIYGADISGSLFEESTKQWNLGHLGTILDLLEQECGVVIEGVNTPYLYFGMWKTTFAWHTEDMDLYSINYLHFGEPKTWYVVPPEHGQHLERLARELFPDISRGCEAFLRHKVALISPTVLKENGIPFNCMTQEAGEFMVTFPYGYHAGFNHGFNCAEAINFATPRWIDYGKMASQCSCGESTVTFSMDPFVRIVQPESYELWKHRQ
IMPase Li cell: qHTS Assay for Identifying the Cell-Membrane Permeable IMPase Inhibitors: Potentiation with Lithium. CHO-M1 cells, IP1 TR-FRET (IP-One), carbachol + lithium. hit rate 0.35% among 210,000. Potency, µM (top dose mostly 59.4 µM), for inactives: at the top dose activity, negative = IMPase inhibition, most hits filed as inhibitors;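 note: IP1 builds up when IMPase is blocked and the TR-FRET signal falls; plate controls were basal vehicle for no effect and high inhibitor control for full effect; nearly all actives have a fitted effect of over 50% in size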
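Test compounds were applied to CHO-M1 cells previously cultured for 16–30 h at 2000 per well. A small lithium amount accompanied them; after 30 min at 37C, IP1 was quantified by TR-FRET.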
Sfp inh: qHTS Assay for Inhibitors of Bacillus subtilis Sfp phosphopantetheinyl transferase (PPTase). hit rate 3.5% among 310,000. AID 1490, 2009. Potency, µM, without a hit: largest response in the series, negative = inhibition, usual class: inhibitors. Biochemical Sfp PPTase activity, qHTS. 4'-phosphopantetheinyl transferase ffp (Bacillus subtilis), Q9F4F7;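 note: the enzyme is Sfp with the accession as filed and its product quenches rhodamine fluorescence; 0% = enzyme reaction without inhibitor and -100% = no enzyme wells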
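Reaction rates are the 30-min fluorescence difference (ex 525, em 598 nm) in wells containing 15 nM Sfp, 5 uM rhodamine-CoA and 12.5 uM BHQ-2-YbbR at pH 7.6 with 10 mM MgCl2.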
NPSR antag: qHTS Assay for Antagonists of the Neuropeptide S Receptor: cAMP Signal Transduction. CHO-NPSR cells, cAMP TR-FRET, antagonist mode. Q6W5P4. Potency, µM (series often up to 38.3 µM), inactives show top-dose activity change, negative = inhibition, actives largely listed as inhibitors. AID 1461, 2008. hit rate 1% among 220,000; note: % is set by controls: 0 for no effect and ±100 for the full control effect; nearly all actives have a fitted effect of over 50% in size
Target sequence (Q6W5P4 whole entry, looked up): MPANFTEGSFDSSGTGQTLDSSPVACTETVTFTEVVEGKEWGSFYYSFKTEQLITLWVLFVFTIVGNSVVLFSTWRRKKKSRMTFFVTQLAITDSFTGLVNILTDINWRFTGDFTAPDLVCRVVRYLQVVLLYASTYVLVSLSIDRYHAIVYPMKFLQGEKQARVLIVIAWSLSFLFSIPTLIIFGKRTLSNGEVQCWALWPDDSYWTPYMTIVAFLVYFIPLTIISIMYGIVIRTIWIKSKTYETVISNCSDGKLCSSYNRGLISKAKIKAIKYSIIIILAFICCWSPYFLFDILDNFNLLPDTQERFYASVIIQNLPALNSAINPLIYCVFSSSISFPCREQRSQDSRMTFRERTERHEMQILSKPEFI
Starred values were filed as active, the others as inactive; ? = inconclusive; nt = not tested or not shown; [ ] = remark or other dose. An excerpt weighted towards active compounds, which were near 3.6% of everything screened. Unless noted, calls come from the whole dose curve; as a rule, active = well fitted curve in the direction sought with a large enough effect; inconclusive = small, poorly fitted or top-dose-only effect, or another doubt; inactive = no such curve, though single readings can be large; an effect the other way counts as inactive or inconclusive. Potency is the fitted concentration of half-maximal effect.

SMILES | GCN5L2 inh | Epigenetic derep | KDM4E inh | IMPase Li cell | Sfp inh | NPSR antag
COCC(=O)Nc1ccc(Nc2ccccc2)cc1 | -23.1% | -2.8% | -4.0% | 5.1%[38.3 µM] | 70.8µM* | -16.3%[46.1 µM]
CC(C)CN(C[C@@H](OP(=O)(O)O)[C@H](Cc1ccccc1)NC(=O)O[C@@H]1CCOC1)S(=O)(=O)c1ccc(N)cc1 | -14.6% | nt | nt | nt | -8.3% | nt
CCCN(CCC)C(=O)c1cc([N+](=O)[O-])cc2c1-c1ccc([N+](=O)[O-])cc1C2=C(C#N)C#N | ? | -1.4% | ? | nt | 50.1µM* | 20.2%[7.67 µM]
COc1cc(-c2ccc(NC(C)=O)c(OC)c2)ccc1NC(C)=O | -5.3% | 1.1% | 6.0% | nt | 11.7% | 0.0%
CCOC(=O)C1(C)C=C(Nc2ccc(OC)cc2)C(=O)N1c1ccc(OC)cc1 (centres undefined) | -0.6% | 4.2% | -0.3% | -2.2% | -3.4% | 12.8%
OCCN1CCN(C(=S)c2ccc(Br)cc2)CC1 | 2.6% | 0.0% | 3.8% | 6.3%[38.3 µM] | 31.6µM* | -6.2%[46.1 µM]
O=C(NCCc1ccccc1)c1nnc(CS(=O)(=O)c2ccccc2)o1 | 4.47µM* | nt | nt | nt | 25.0% | nt
Cc1cccc(N2CCN(C(=O)CSCc3ccc(F)cc3)CC2)c1C | -2.4% | 4.2% | nt | nt | nt | nt
O=C(NCc1ccco1)c1cnn2c(C(F)(F)F)cc(-c3cccs3)nc12 | -3.9% | 9.5% | ? | 17.7%[38.3 µM] | 31.6µM* | -25.0%[46.1 µM]
CC1=C(CC[C@H](C)CO)O[C@@H]2C[C@@H]3[C@H]4CC[C@H]5C[C@@H](O)CC[C@]5(C)[C@@H]4CC(=O)[C@@]3(C)[C@@H]12 | nt | nt | nt | -0.8% | nt | nt
Cc1ccc(/C=C(\C#N)C(=O)NC(C)c2ccccc2)o1 (centres undefined) | -12.9% | nt | nt | nt | -11.4% | nt
COc1cc(OC)c(OC)cc1/C=N/NC(=O)c1ccc2nc[nH]c2c1 | -3.8% | 1.6% | ? | nt | 7.7% | 43.3%
CCOC(=O)c1csc(NC(=O)CSc2nnnn2-c2ccc(OC)cc2)n1 | -0.3% | -1.1% | -3.1% | 6.5%[38.3 µM] | 3.5% | -12.9%[46.1 µM]
CCc1ccc(NC(=O)CSc2nnc(-c3cc4occc4n3C)n2-c2ccccc2C)cc1 | -7.5% | -1.2% | nt | nt | nt | nt
COc1ccc(/C=N/NC(=O)c2cc(O)c(O)c(O)c2)cc1Cn1cc([N+](=O)[O-])cn1 | -29.5% | 0.0% | 2.24µM* | 16.2% | -121.0% | -13.6%
CCOC(=O)C1CCN(c2nc(N)c3c(N)nc(SCC(=O)O)cc3c2C#N)CC1 | ? | 1.1% | ? | nt | 6.31µM* | 15.2%
O=C(N/N=C/c1ccc2c(c1)OCO2)c1ccccn1 | -7.7% | 1.0% | 1.4% | -12.9%[38.3 µM] | 79.4µM* | -13.9%[46.1 µM]
COc1cccc(/C=N/Nc2nc(C)cc(=O)[nH]2)c1OC | -22.3% | nt | nt | nt | 56.2µM* | nt
Cc1ccc(S(=O)(=O)NNC(=O)C(=O)NNS(=O)(=O)c2ccc(C)cc2)cc1 | -5.6% | 0.7% | 6.8% | -2.9% | 27.7% | 7.4%
Cc1ccc(CNC(=O)Nc2cccs2)cc1 | -6.6% | 0.0% | 11.2% | 13.0%[38.3 µM] | 17.8µM* | -9.3%[46.1 µM]
COc1cc(OC)cc(-c2n[nH]c(=S)n2-c2ccc3c(c2)OCO3)c1 | -4.2% | 1.0% | ? | -24.3% | ? | -26.7%
CC(C)N(C(=O)Cn1cc(S(=O)(=O)Cc2ccc(Br)cc2)c2ccccc21)C(C)C | -2.1% | 6.9% | nt | nt | nt | nt
CCC(=O)O[C@@]1(C(=O)CCl)C(C)CC2C3CCC4=CC(=O)C=C[C@@]4(C)[C@]3(F)C(O)C[C@]21C (some centres undefined) | 2.9% | -1.3% | 1.9% | -0.6% | 19.3% | nt
COc1ccc2nc(-c3ccc(N(C)C)cc3)sc2c1 | nt | nt | nt | nt | -26.2% | nt
CC(C)CC(=O)Nc1nc2ccc(S(C)(=O)=O)cc2s1 | 0.0% | 4.6% | -2.0% | 14.3% | 20µM* | 6.0%
SMILES | GCN5L2 inh | Epigenetic derep | KDM4E inh | IMPase Li cell | Sfp inh | NPSR antag
Cc1cc([N+](=O)[O-])nn1CC(=O)N/N=C/c1ccc(O)cc1O | -7.0% | -2.9% | 12.6µM* | nt | 29.5% | -10.2%
COc1ccc([N+](=O)[O-])cc1NC(=O)CSc1nc(C)cc(C)n1 | -11.3% | 0.0% | 0.6% | 4.0% | 22.4µM* | 13.0%
O=S(=O)(c1ccccc1)N1CCN(Cc2ccccc2C(F)(F)F)CC1 | -6.7% | 2.3% | ? | 27.0%[38.3 µM] | -17.0% | -5.7%[46.1 µM]
CCC1(c2ccc(OC)cc2)NC(=O)N(C)C1=O (centres undefined) | -12.3% | nt | nt | nt | 6.0% | nt
Cc1ccc(NN2C(=O)C=C(c3ccccc3)C2=O)cc1 | -23.5% | -1.4% | 6.1% | 24.7% | 11.2µM* | ?
CC1=C(C#N)c2nc(N)c(C#N)c(C)c2/C1=C\c1ccc(C)cc1 | ? | -2.0% | ? | 14.1%[38.3 µM] | 35.5µM* | -15.0%[46.1 µM]
COC(=O)C(CC(C)C)NS(=O)(=O)c1ccccc1Br (centres undefined) | nt | nt | nt | nt | 1.5% | nt
CCOC(=O)c1cc(C(=O)c2ccccc2O)cn2c(=O)c3c(C)c(C)sc3nc12 | -3.4% | 11.6% | -6.1% | 3.6% | 44.7µM* | -31.8%
O=C(CSc1nc2c(sc3ccccc32)c(=O)n1CCc1ccccc1)NCc1ccco1 | -11.6% | 9.3% | 7.4% | -8.1%[38.3 µM] | -27.2% | -2.8%[46.1 µM]
CN(C)CCCN(C(=O)c1ccc(S(=O)(=O)N(C)C2CCCCC2)cc1)c1nc2ccc(F)cc2s1 | -4.5% | nt | nt | nt | -20.2% | nt
CC(=O)N1CC(O)CC1C(=O)O (centres undefined) | -2.5% | nt | nt | nt | 5.6% | nt
CC(=O)O[C@@H]1[C@@H](O)CN[C@@H]1Cc1ccccc1 | nt | nt | nt | nt | -8.7% | nt
COc1ccccc1N1CCN(c2ccc(-c3nc(-c4ccccc4)no3)cc2[N+](=O)[O-])CC1 | -2.9% | -3.3% | nt | nt | nt | nt
Cc1c(C(=O)O)sc2nc(/C=C/c3cccc(F)c3)[nH]c(=O)c12 | 5.0% | nt | nt | nt | 8.5% | nt
COC(=O)[C@H](CCSC)NC(=O)c1cc2c(cn1)[nH]c1ccccc12 | ? | nt | nt | nt | 8.91µM* | nt
COc1cccc2oc3cc(C#Cc4ccccn4)ccc3c(=O)c12 | -17.0% | nt | nt | nt | 39.8µM* | nt
Nc1ncnc(Sc2ncccn2)c1[N+](=O)[O-] | -8.5% | ? | ? | 0.0% | 35.5µM* | -22.0%
CCCSc1nc(SCC(=O)NCc2ccccc2)c2c3c(sc2n1)COC(C)(C)C3 | 17.5% | -1.4% | -12.1% | 10µM* | 18.8% | -7.0%[46.1 µM]
CN1CCN(c2nc(-c3ccc(N(C)C)cc3)nc3ccccc23)CC1 | -9.7% | ? | ? | -25.8% | 50.1µM* | nt

Screening data (PubChem)
